Test systems include T-47D breast; BT-549 breast; MDA-MB-435 melanoma; SW-620 colon; MCF7 breast; HCT-116 colon; HCC-2998 colon; KM12 colon; MDA-MB-468 breast.
Holding throughout (test): NCI-60 one-dose screen, 48 h (100 = growth as untreated, 0 = no growth, -100 = all killed)
What all share (conditions): 10 µM unless noted

Each structure is given as a SMILES string. Values joined by “and” are separate entries in the source; they are usually repeats but may differ in a detail not shown here. Equal values may be shown once. About 83,000 compounds went through this panel and 20% of them were active in at least one assay; those are over-represented in the sample as a whole.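 Activity criterion: percent growth below 10, measured after cells in 96-well plates were exposed to a single compound concentration for 48 hours.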 Unmarked numbers belong to inactive results. Active and inactive are the calls of the source.

Growth data for 14 compounds are collected here from PubChem BioAssay (NCI).

Consider `COc1c2c(c(Br)c3c1C(CCc1ccccc1)N(C)CC3)OCO2` (stereo unspecified), for which the growth was 33.6% with T-47D breast; 3.17% (active) in the test on BT-549 breast; 13.9% in the test with MDA-MB-435 melanoma; 11.9% with SW-620 colon; 18.6% with MCF7 breast; 11% in the test on HCT-116 colon. In addition, the growth is 27.4% in the test with HCC-2998 colon, 11.4% with KM12 colon and 41.8% in the test with MDA-MB-468 breast.
On to `CN1CCN(CCS(=O)(=O)Nc2cc(-c3ccc4ncnc(Nc5ccc(F)c(Cl)c5)c4c3)cnc2Cl)CC1`, for which the growth is -6.97% (active) in the test on T-47D breast; -53% (active) in the test on BT-549 breast; 0.425% (active) in the test on MDA-MB-435 melanoma; 36.2% with SW-620 colon; 10.2% with MCF7 breast; 27.8% in the test with HCT-116 colon. Also, the results for the growth in the test with HCC-2998 colon, in the test on KM12 colon and in the test with MDA-MB-468 breast were -8.06% (active), 46.4% and -75.1% (active), respectively.
Turning to `CC[C@]12C=CCN3CC[C@@]4(c5ccc(OC)cc5N(C)[C@H]4[C@@](O)(C(=O)OC)[C@@H]1OC(=O)CCCC[P+](c1ccc(F)cc1)(c1ccc(F)cc1)c1ccc(F)cc1)[C@@H]32`, the growth was 12.8% in the test with T-47D breast; -23.5% (active) in the test on BT-549 breast; -16% (active) in the test with MDA-MB-435 melanoma; 36.9% in the test with SW-620 colon; 5.18% (active) in the test on MCF7 breast; 23.4% with HCT-116 colon. In addition, the growth in the test with HCC-2998 colon was 19.4%; in the test on KM12 colon, 16%; in the test on MDA-MB-468 breast it was -74.6% (active).
As to `O=c1c(-c2nc(-c3ccccc3)c(-c3ccccc3)[nH]2)coc2ccc(F)cc12`, the growth is 22.1% in the test with T-47D breast; 70.8% with BT-549 breast; 65.4% with MDA-MB-435 melanoma; 51% with SW-620 colon; 25.9% in the test with MCF7 breast; 39.4% with HCT-116 colon. Moreover, the growth with HCC-2998 colon is 77.2%; in the test with KM12 colon, 23.4%; with MDA-MB-468 breast, 16%.
`CC(=O)Nc1cccc(-n2c(COc3ccc(Br)cc3)nc3ccccc32)c1`: the growth is 88.5% and 109% with T-47D breast; 109% and 97.2% in the test on BT-549 breast; 107% and 103% with MDA-MB-435 melanoma; 97.9% and 103% in the test with SW-620 colon; 82.3% and 97.2% in the test on MCF7 breast; 101% and 102% in the test with HCT-116 colon. Moreover, the growth with HCC-2998 colon was 129% and 112%; with KM12 colon, 103% and 101%; in the test on MDA-MB-468 breast, 81.7% and 102%.
Take `CC(Nc1ncnc2ccc(-c3ccc4oc(N)nc4c3)cc12)c1ccccc1` (stereo unspecified): the growth with T-47D breast is -74.3% (active); in the test on BT-549 breast it was -21.6% (active); in the test on MDA-MB-435 melanoma it was 13%; with SW-620 colon it was -66.6% (active); in the test on MCF7 breast, -73.1% (active); with HCT-116 colon, -64.7% (active). Moreover, the results for the growth with HCC-2998 colon, in the test on KM12 colon and in the test with MDA-MB-468 breast were 41.5%, 23.6% and -78.4% (active), respectively.
Take `COc1ccc(C(=O)C[n+]2cccc3c4ccccc4ccc32)cc1`: the growth is 38.2% in the test on T-47D breast; 33.2% with BT-549 breast; 37.5% with MDA-MB-435 melanoma; 36.4% in the test on SW-620 colon; 18.1% in the test with MCF7 breast; 29.8% in the test on HCT-116 colon. Also, the results for the growth with HCC-2998 colon, in the test with KM12 colon and in the test with MDA-MB-468 breast were 48.5%, 34.9% and 2.93% (active), respectively.
Take `O=C(N/N=C/c1ccc(Br)o1)c1[nH]c2ccc(Br)cc2c1-c1ccccc1`: the growth in the test with T-47D breast was 27.1%; in the test on BT-549 breast it was -27.8% (active); in the test with MDA-MB-435 melanoma, -29.1% (active); in the test on SW-620 colon, 6.96% (active); with MCF7 breast it was 0.0933% (active); in the test on HCT-116 colon, -13.3% (active). Further, the growth in the test on HCC-2998 colon was -7.57% (active); in the test on KM12 colon, -1.58% (active); with MDA-MB-468 breast, 5.25% (active).
On to `Cc1nc2sccn2c1-c1nnc(SCc2ccccc2)o1`, for which the growth is 74.5% with T-47D breast; 119% with BT-549 breast; 97.4% with MDA-MB-435 melanoma; 105% with SW-620 colon; 74.2% in the test on MCF7 breast; 91.6% in the test on HCT-116 colon. Moreover, the growth in the test on HCC-2998 colon is 103%; in the test with KM12 colon, 98.5%; in the test on MDA-MB-468 breast it was 52%.
Regarding `c1n[nH]cc1-c1nc2ccc3[nH]ncc3c2c2c1CC1(CC2)COC1`, the growth was 26.8% with T-47D breast; -7.9% (active) with BT-549 breast; 30.7% in the test on MDA-MB-435 melanoma; 8.89% (active) in the test with SW-620 colon; 62.4% in the test with MCF7 breast; 15.4% in the test with HCT-116 colon. In addition, the growth in the test on HCC-2998 colon was 60.4%; in the test with KM12 colon, 56.7%; in the test with MDA-MB-468 breast, -24.5% (active).
As for `C=CCSc1nnc(-c2c(C)nc3sccn23)o1`, the growth in the test on T-47D breast is 79.4%; with BT-549 breast it was 65.2%; with MDA-MB-435 melanoma it was 101%; with SW-620 colon it was 97%; in the test with MCF7 breast, 70.8%; in the test on HCT-116 colon, 94%. The growth is 110% in the test on HCC-2998 colon, 101% in the test on KM12 colon and 5.74% (active) with MDA-MB-468 breast.
For `O=C(NC(=S)N1CCN(c2ncnc3c2cnn3-c2ccccc2)CC1)c1ccc(F)cc1`, the growth was 66.6% in the test on T-47D breast; 86.2% in the test on BT-549 breast; 77.2% in the test on MDA-MB-435 melanoma; 76.6% in the test with SW-620 colon; 52.4% in the test with MCF7 breast; 55.1% with HCT-116 colon. Besides, the growth with HCC-2998 colon was 99.1%; with KM12 colon, 79.7%; in the test on MDA-MB-468 breast, 66.7%.
As for `COc1ccc(-c2cc(C(=O)N=Nc3c(O)[nH]c4ccc(Cl)cc34)c3ccccc3n2)cc1OC`, the growth was 106% in the test on T-47D breast; 113% with BT-549 breast; 119% in the test on MDA-MB-435 melanoma; 103% in the test with SW-620 colon; 87.8% in the test with MCF7 breast; 101% in the test on HCT-116 colon. The growth in the test with HCC-2998 colon was 109%; with KM12 colon, 101%; with MDA-MB-468 breast, 98.9%.
Regarding `Cc1ccc(C(=O)Nc2cc(-c3ccncc3)cc(C(F)(F)F)c2)cc1C#Cc1cnc2cccnn12`, the growth in the test with T-47D breast is 81.6%; in the test on BT-549 breast, 86.8%; in the test with MDA-MB-435 melanoma it was 33.9%; with SW-620 colon it was 30.7%; in the test with MCF7 breast, 45.9%; in the test with HCT-116 colon, 23.4%. The growth in the test on HCC-2998 colon is 63.5%; in the test with KM12 colon, 36.2%; in the test on MDA-MB-468 breast, 92.7%.
